# Compound activity from PubChem BioAssay.
# The list is not random: actives were taken first. Their share in the collection is about 13%.
# Shiga inhibitor: blocks Shiga toxin action in Vero cells | AID 2315 | Vero cells, Shiga toxin protein synthesis inhibition reporter | inhibition, % at 38.7 µM | 9.2% of 290,000 active; in the data active means inhibition mostly above about 28%, no sharp cut-off; inactive means mostly below about 43%; further: 0% is about no effect
# MARV entry inh: inhibitors of Marburg virus binding or cell entry; Marburg virus pseudotyped entry inhibition, cell reporter; Potency, µM (series often up to 37.8 µM), inactives show top-dose activity change, negative = inhibition, usual class: inhibitors; 1.8% of 300,000 active; AID 540276; calls by dose curve; tested in HEK293 cells; further: potency means the concentration at half of the fitted maximal effect; on the % scale 0 is the no-effect control and ±100 the full control effect
# HCV inh: HCV inhibition; Huh7.5.1 HCVcc-Cre infection, luciferase reporter, 44 h; Potency, µM (titrated, usually from 41.8 µM), for inactives: at the top dose activity change, negative = inhibition, actives largely listed as inhibitors; 3.4% of 340,000 active; AID 651820; active means well fitted inhibition curve with a large enough effect; inconclusive means small, poorly fitted or top-dose-only effect, or another doubt; inactive means no such curve, though single readings can be large or run the other way; further: potency means the concentration at half of the fitted maximal effect; on the % scale 0 is the no-effect control and ±100 the full control effect
#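 1,000 cells/well; 4 h culture; + compound; + HCVcc-Cre (~0.5 moi); 44 h; luciferase substrate, RT 15 min; read 15 sec.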
# FMDV inh: blocks foot and mouth disease virus | 1.2% of 410,000 active | Potency, µM (top dose mostly 57.9 µM), without a hit: top-dose activity change, negative = inhibition, most hits filed as inhibitors | FMDV antiviral cell-based qHTS; calls by dose curve; tested in HEK293T cells; further: read-out not given here; potency means the concentration at half of the fitted maximal effect; on the % scale 0 is the no-effect control and ±100 the full control effect; nearly all actives have a fitted effect of over 45% in size
# CHX counter: counter-screen hit for Shiga toxin inhibitors, cycloheximide; 12% of 300,000 active; cell reporter, cycloheximide protein synthesis inhibition counterscreen; max response, %; in the data active means max response mostly above about 13%, no sharp cut-off; inactive means mostly below about 14%; further: read at 38.3 µM for the half of the compounds with a filed dose; 0% is about no effect
# Lassa entry inh: blocks Lassa virus binding to or entry into cells | 1.2% of 300,000 active | Potency, µM (series often up to 37.9 µM), inactives show top-dose activity change, negative = inhibition, most hits filed as inhibitors | Lassa virus pseudotype entry inhibition, cell reporter; calls by dose curve; tested in HEK293 cells; further: potency means the concentration at half of the fitted maximal effect; on the % scale 0 is the no-effect control and ±100 the full control effect; nearly all actives have a fitted effect of over 50% in size
# * marks the source's active call; other numbers are inactive results; i = inactive; ? = inconclusive; . = no result shown; [ ] = remark or other dose.
SMILES,Shiga inhibitor,MARV entry inh,HCV inh,FMDV inh,CHX counter,Lassa entry inh
O=C(O)c1sc2cc(C(F)(F)F)cnc2c1-c1ccccc1,-6,1%,18%,2%,-4,1%
Cc1cc(C)n2nc(C(=O)N/N=C/c3cccs3)nc2n1,17,19%[46.1 µM],10%,15%,8,9%[46.1 µM]
O=C(CNC(=O)c1ccccc1F)N/N=C/c1cccs1,53*,.,11%,50%,30*,.
CSCC[C@H](NC(=O)OC(C)(C)C)C(=O)N/N=C/c1ccc2nccnc2c1,3,3.2µM*,8%,-11%,6,-12%
NC(=O)c1c(NC(=O)C2CC=CCC2C(=O)O)sc2c1CCCCC2 (stereo not given),-5,?,0%,7%,-2,1%[46.1 µM]
O=c1cc(-c2ccccc2)[nH]c2ccc(F)cc12,17,-45%,-10%,5%,16,?
COc1ccccc1C(=O)Nc1nnc(-c2ccc(F)cc2)s1,5,1%[46.1 µM],1%,34%,1,16%[46.1 µM]
O=C(CCS(=O)(=O)c1ccccc1)Nc1nc2cc3c(cc2s1)OCCO3,90*,.,2%,34%,45*,.
CCCN(Cc1ccccc1)S(=O)(=O)c1ccc(N2C(=O)CCC2=O)cc1,29,0%,5%,-19%,-5,2%
O=C1N/C(=C\c2nc3ccccc3s2)c2ccccc21,76*,.,.,.,62*,.
COc1ccc(-c2ccccc2NC(=O)C2CCCN(Cc3ccco3)C2)cc1 (stereo not given),-7,-15%,?,-7%,-2,-8%
COc1ccccc1N1CCN(C(=O)C(Sc2ccccc2)c2ccccc2)CC1 (stereo not given),-2,6.3µM*,11µM*,?,-1,?
CCNc1nc(NCc2ccccc2)nc(SCC(=O)Nc2ccccc2)n1,-10,?,25µM*,?,-6,?
Cn1c(=O)c2c(nc(SCC(=O)Nc3ccccc3F)n2Cc2ccc(Cl)cc2)n(C)c1=O,.,-4%[46.1 µM],.,?,.,-10%[46.1 µM]
Cc1ccc(CC(=O)O/N=C(\N)c2cccc([N+](=O)[O-])c2)cc1,-3,-2%,26%,27%,15*,-4%
Cc1cc(C)cc(OCC(O)CN2CCN(C(=O)c3ccco3)CC2)c1 (stereo not given),16,1%[46.1 µM],6%,-4%,2,0%[46.1 µM]
Cc1cc(C)cc(NC(=S)N2CCC(NC(=O)c3ccccc3C)CC2)c1,-23,?,7%,-15%,-3,2%[46.1 µM]
O=C(NCCCc1ccccc1)c1ccccc1O,60*,1%,-16%,.,54*,25%
C/C(=N\NC(=O)c1ccc(OC2CCCC2)cc1)c1ccc(C)s1,-8,-14%[46.1 µM],-7%,-17%,-6,?
CCc1ccc(S(=O)(=O)N2CCN(c3ccccc3OC)CC2)cc1,.,4%,-4%,-12%,2,-15%
COc1ccccc1NC(=O)Nc1nc2ccc(S(N)(=O)=O)cc2s1,89*,-4%[46.1 µM],?,49%,67*,.
C[C@H]1CCC/C=C/[C@@H]2C[C@H](O)C[C@H]2[C@H](O)/C=C/C(=O)O1,23,.,0.56µM*,-25%,-7,.
CCCCCCn1c(N)c(C(=O)NCCN2CCOCC2)c2nc3ccccc3nc21,-4,?,?,11µM*,-3,?
Cc1ccc(NC(=O)CN2C(=O)C(c3ccc(C)cc3)=NC23CCCCCC3)cc1,.,?,.,-13%,.,?
N/C(=N\OC(=O)N1CCOCC1)c1ccccc1,32,?,-19%,.,23*,12µM*
SMILES,Shiga inhibitor,MARV entry inh,HCV inh,FMDV inh,CHX counter,Lassa entry inh
Cc1ccc(Nc2ncnc3c2oc2ccccc23)cc1,100,?,-20%,0%,45*,-3%
Cc1cc(=O)oc2cc3c(cc12)CCCN3,27,3%,?,58%,19*,.
Cc1ccc(NC(=O)CSc2nnc3n2CCCCC3)cc1S(=O)(=O)N1CCOCC1,.,.,.,-1%,.,.
Cc1nc(C2CCCCC2)c(-c2ccccc2)c(N2CCOC2=O)c1C,.,.,?,-25%,.,.
CC(=O)OC1N=C(c2ccccc2)c2cc(Br)ccc2N(C)C1=O (stereo not given),-3,0%,18%,11%,5,-1%
O=C(COC(=O)c1ccc(Cl)cc1[N+](=O)[O-])NNC(=O)c1cccs1,.,-3%,15%,2%,.,?
COc1ccc(-c2cc3ncc(-c4ccccc4)c(N)n3n2)cc1,61*,?,?,11%,36*,-27%[46.1 µM]
COc1ccc(C2/C=C\CN(C(=O)OCC3c4ccccc4-c4ccccc43)CC(=O)N2Cc2cccc(F)c2)cc1 (stereo not given),i,.,10µM*,-26%,8,.
CC(C)Sc1nc(NCc2ccco2)c2c3c(sc2n1)COC(C)(C)C3,92*,4%,?,19%,21*,15%
N#Cc1cnc2cc(-c3ccccc3)nn2c1N,29,?,3%,33%,18*,7%
CSc1nc(SCC(=O)NCc2ccco2)c2c3c(sc2n1)COC(C)(C)C3,28,?,?,?,7,?
O=C(N/N=C/c1ccc([N+](=O)[O-])o1)c1cc2ccccc2o1,-11,.,?,-37%,11,.
CC(=O)Nc1ccc(NC(=O)CN2CCN(c3ccccn3)CC2)cc1,-3,8%,15%,1%,-4,-7%
Cc1ccc2nc(N/N=C\c3ccc([N+](=O)[O-])o3)nc(-c3ccccc3)c2c1,-3,10µM*,?,-29%,-3,?
O=C(N/C(=C/c1ccc(Br)cc1)C(=O)N1CCOCC1)c1ccco1,-7,-15%,22%,-14%,-2,3%
Cn1c(-c2ccc(N)cc2)nc2ccccc21,75*,-22%,-27%,39%,56*,3%
COC(=O)N1C/C=C\C(c2ccc(OC)cc2)N(Cc2ccc(F)cc2)C(=O)C1 (stereo not given),-11,.,17%,-26%,0,.
O=C(OCc1nnc(-c2ccccc2)o1)c1cn(-c2ccccc2)nc1-c1ccccc1,33,?,11µM*,-19%,12,13%
COc1ccc2nc(Nc3ccccc3)sc2c1,60*,?,?,-16%,30*,?
Cc1c(C(=O)Nn2cnnc2)oc2ccccc12,27,3%[46.1 µM],1%,6%,3,8%
Cc1ccccc1C(=O)NCC(=O)NNC(=O)CCN1CCN(c2ccccc2)CC1,-10,3%,2%,-1%,-3,19%
Cc1cccc(-n2c(C)cc(/C=C3/C(=N)N4C(c5ccccc5)=CSC4=NC3=O)c2C)c1,-8,15%,-2%,0%,0,5%
Cn1c(CCc2ccc(N)cc2)nc2ccccc21,60,.,16%,17%,32*,.
c1nc(NCCN2CCOCC2)c2cc(-c3ccoc3)ccc2n1,.,.,.,2%,.,.
C(=NN=C(NN=Cc1cccs1)NN=Cc1cccs1)c1cccs1,.,?,10µM*,-7%,.,?
O=[N+]([O-])c1cc(F)c(N2CCCCCC2)cc1N1CCNCC1,-12,-3%,-7%,-12%,-6,8%
